Measured values as given in PubChem BioAssay AID1159580 (chemical genetic matrix, 2015).
Values joined by “and” are separate entries in the source; they are usually repeats but may differ in a detail not shown here. Identical values can stand only once. About 2,000 (36%) of roughly 5,500 compounds were called active. Another 18% or so got no clear call; they are omitted. Rule as the data show it: active = normalized growth mostly below about 0.91 (no sharp cut-off); inconclusive = no clear call, values can overlap the other calls; inactive = mostly above about 0.92. Some of the results follow.

Test: chemical genetic growth profiling, strain panel (AID 1159580);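 also: tested at 20 µM; growth read once vehicle control cultures reached saturation at 30 °C; 1 = growth at the plate median or of vehicle wells; lower values mean less growth of the strain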
Conditions: S. cerevisiae deletion strains, growth OD

Measured: normalized growth

CCNC(=O)CC[C@H](N)C(=O)O
inactive: locus YAL021C, strain ccr4, stronger effect = lower value 0.995 | locus YAL026C, strain drs2, stronger effect = lower value 1 | locus YAL030W, strain snc1, stronger effect = lower value 0.998 | locus YBL061C, strain skt5, stronger effect = lower value 0.993 | locus YBR009C, strain hhf1, stronger effect = lower value 1.02 | locus YBR021W, strain FUR4, stronger effect = lower value 1.03 | locus YBR023C, strain chs3, stronger effect = lower value 0.993 | locus YBR171W, strain sec66, stronger effect = lower value 1 | locus YBR229C, strain ROT2, stronger effect = lower value 0.991 | locus YBR231C, strain swc5, stronger effect = lower value 0.997 | locus YBR279W, strain paf1, stronger effect = lower value 1 | locus YCL011C, strain gbp2, stronger effect = lower value 1 | locus YCL016C, strain dcc1, stronger effect = lower value 0.996 | locus YCL029C, strain bik1, stronger effect = lower value 0.988 | locus YCL061C, strain MRC1, stronger effect = lower value 1 | locus YCL069W, strain vba3, stronger effect = lower value 1.01 | locus YCR088W, strain abp1, stronger effect = lower value 1 | locus YDL005C, strain med2, stronger effect = lower value 0.986 | locus YDL035C, strain GPR1, stronger effect = lower value 1.04 | locus YDL040C, strain nat1, stronger effect = lower value 0.998 | locus YDL074C, strain BRE1, stronger effect = lower value 1.02 | locus YDL101C, strain DUN1, stronger effect = lower value 0.965 | locus YDL134C, strain PPH21, stronger effect = lower value 1.01 | locus YDL185W, strain tfp1, stronger effect = lower value 0.996 | locus YDL192W, strain arf1, stronger effect = lower value 1 | locus YDR001C, strain nth1, stronger effect = lower value 0.997 | locus YDR069C, strain doa4, stronger effect = lower value 1.03 | locus YDR101C, strain arx1, stronger effect = lower value 1 | locus YDR137W, strain rgp1, stronger effect = lower value 1.01 | locus YDR159W, strain sac3, stronger effect = lower value 0.992 | locus YDR162C, strain NBP2, stronger effect = lower value 1.03 | locus YDR195W, strain ref2 0.994 | locus YDR297W, strain sur2, stronger effect = lower value 0.99 | locus YDR318W, strain mcm21, stronger effect = lower value 0.999 | locus YDR334W, strain swr1, stronger effect = lower value 1 | locus YDR335W, strain msn5, stronger effect = lower value 1 | locus YDR388W, stronger effect = lower value 1 | locus YDR392W, strain spt3, stronger effect = lower value 0.991 | locus YDR502C, strain sam2, stronger effect = lower value 0.999 | locus YEL003W, strain gim4, stronger effect = lower value 1.01 | locus YEL037C, strain rad23, stronger effect = lower value 0.996 | locus YEL061C, strain CIN8 (second series), stronger effect = lower value 1 | locus YEL061C, strain CIN8, stronger effect = lower value 0.999 | locus YER015W, strain faa2, stronger effect = lower value 1.01 | locus YER016W, strain bim1, stronger effect = lower value 0.991 | locus YER110C, stronger effect = lower value 0.981 | locus YER111C, strain swi4, stronger effect = lower value 1 | locus YER155C, strain BEM2 (second series), stronger effect = lower value 0.99 | locus YER155C, strain BEM2, stronger effect = lower value 0.974 | locus YER167W, strain BCK2, stronger effect = lower value 0.995 | locus YFR010W, strain ubp6, stronger effect = lower value 1 | locus YGL078C, strain dbp3, stronger effect = lower value 0.988 | locus YGL086W, strain mad1, stronger effect = lower value 1 | locus YGL167C, strain pmr1, stronger effect = lower value 0.997 | locus YGL173C, strain kem1, stronger effect = lower value 0.996 | locus YGL227W, strain vid30, stronger effect = lower value 0.992 | locus YGL240W, strain doc1, stronger effect = lower value 1 | locus YGL248W, strain PDE1, stronger effect = lower value 1 | locus YGL253W, strain hxk2, stronger effect = lower value 1 | locus YGR135W, strain pre9, stronger effect = lower value 1.01 | locus YGR252W, strain gcn5, stronger effect = lower value 1.04 | locus YHR013C, strain ard1, stronger effect = lower value 0.987 | locus YHR027C, strain rpn1, stronger effect = lower value 1.01 | locus YHR030C, strain SLT2, stronger effect = lower value 0.999 and 1.01 | locus YHR079C, strain IRE1 (second series), stronger effect = lower value 0.997 | locus YHR079C, strain IRE1, stronger effect = lower value 1.04 | locus YHR094C, strain hxt1, stronger effect = lower value 0.989 | locus YHR129C, strain ARP1, stronger effect = lower value 0.995 | locus YHR142W, strain chs7, stronger effect = lower value 1.01 | locus YHR200W, strain rpn10, stronger effect = lower value 0.994 | locus YIL066C, strain RNR3, stronger effect = lower value 1.04 | locus YIL073C, strain SPO22, stronger effect = lower value 0.979 | locus YIL125W, strain kgd1, stronger effect = lower value 0.995 | locus YIR030C, strain dcg1, stronger effect = lower value 0.994 | locus YJL092W, strain hpr5, stronger effect = lower value 0.993 | locus YJL095W, strain BCK1 (second series), stronger effect = lower value 0.99 | locus YJL095W, strain BCK1, stronger effect = lower value 1 and 1.04 | locus YJL115W, strain asf1, stronger effect = lower value 0.999 | locus YJL129C, strain trk1, stronger effect = lower value 0.999 | locus YJL134W, strain LCB3, stronger effect = lower value 0.998 | locus YJL154C, strain vps35, stronger effect = lower value 1 | locus YJL164C, strain tpk1, stronger effect = lower value 1.01 | locus YJL166W, strain qcr8, stronger effect = lower value 1 | locus YJL168C, strain set2, stronger effect = lower value 0.991 | locus YJL187C, strain SWE1 (second series), stronger effect = lower value 0.996 | locus YJR043C, strain POL32, stronger effect = lower value 1.05 | locus YJR066W, strain TOR1, stronger effect = lower value 0.958 | locus YJR075W, strain HOC1, stronger effect = lower value 0.995 | locus YKL009W, strain mrt4, stronger effect = lower value 0.986 | locus YKL068W, stronger effect = lower value 0.987 | locus YKL085W, strain MDH1 (second series), stronger effect = lower value 1.02 | locus YKL085W, strain MDH1, stronger effect = lower value 1.02 | locus YKL160W, strain elf1, stronger effect = lower value 0.999 | locus YKR001C, strain vps1, stronger effect = lower value 1 | locus YKR026C, strain gcn3, stronger effect = lower value 1 | locus YKR091W, strain srl3, stronger effect = lower value 1 | locus YLL001W, strain dnm1, stronger effect = lower value 0.997 | locus YLL026W, stronger effect = lower value 0.993 | locus YLL041C, strain sdh2, stronger effect = lower value 1 | locus YLR027C, strain aat2, stronger effect = lower value 0.997 | locus YLR039C, strain RIC1, stronger effect = lower value 1.03 | locus YLR058C, strain SHM2, stronger effect = lower value 0.998 | locus YLR102C, strain apc9, stronger effect = lower value 0.987 | locus YLR113W, strain HOG1, stronger effect = lower value 1.02 | locus YLR221C, strain rsa3, stronger effect = lower value 1.01 | locus YLR258W, strain gsy2, stronger effect = lower value 0.994 | locus YLR262C, strain YPT6 (second series), stronger effect = lower value 0.984 | locus YLR262C, strain YPT6, stronger effect = lower value 1.04 | locus YLR268W, strain sec22, stronger effect = lower value 0.986 | locus YLR320W, strain mms22, stronger effect = lower value 0.999 | locus YLR330W, strain CHS5, stronger effect = lower value 1.01 | locus YLR342W, strain FKS1 (second series), stronger effect = lower value 1.03 | locus YLR342W, strain FKS1, stronger effect = lower value 1.02 | locus YLR357W, strain rsc2, stronger effect = lower value 0.962 | locus YLR370C, strain arc18, stronger effect = lower value 1 | locus YLR371W, strain rom2, stronger effect = lower value 0.989 | locus YLR384C, strain iki3, stronger effect = lower value 0.982 | locus YLR418C, strain cdc73, stronger effect = lower value 1.02 | locus YML016C, strain PPZ1, stronger effect = lower value 0.993 | locus YML032C, strain rad52, stronger effect = lower value 1.01 | locus YML120C, strain ndi1, stronger effect = lower value 1 | locus YML124C, strain tub3, stronger effect = lower value 0.996 | locus YMR058W, strain fet3, stronger effect = lower value 0.999 | locus YMR078C, strain ctf18, stronger effect = lower value 0.996 | locus YMR125W, strain sto1, stronger effect = lower value 0.996 | locus YMR129W, stronger effect = lower value 0.991 | locus YMR205C, strain PFK2, stronger effect = lower value 1.01 | locus YMR223W, strain ubp8, stronger effect = lower value 1.01 | locus YMR231W, strain pep5, stronger effect = lower value 1 | locus YMR263W, strain SAP30, stronger effect = lower value 0.989 | locus YMR307W, strain GAS1, stronger effect = lower value 1.06 | locus YNL067W, strain RPL9B, stronger effect = lower value 0.984 | locus YNL071W, strain lat1, stronger effect = lower value 1 | locus YNL183C, strain NPR1, stronger effect = lower value 0.953 | locus YNL209W, strain ssb2, stronger effect = lower value 1.01 | locus YNL233W, strain BNI4, stronger effect = lower value 1.01 | locus YNL248C, strain rpa49, stronger effect = lower value 1 | locus YNL250W, strain rad50, stronger effect = lower value 0.975 | locus YNL271C, strain bni1, stronger effect = lower value 0.999 | locus YNL298W, strain CLA4, stronger effect = lower value 0.995 | locus YNL307C, strain MCK1, stronger effect = lower value 0.992 | locus YNL322C, strain KRE1 (second series), stronger effect = lower value 0.979 | locus YNR049C, strain mso1, stronger effect = lower value 0.984 | locus YNR052C, strain pop2, stronger effect = lower value 0.998 | locus YOL006C, strain TOP1, stronger effect = lower value 1.07 | locus YOL012C, strain htz1 1.05 | locus YOL147C, strain pex11, stronger effect = lower value 0.998 | locus YOR001W, strain rrp6, stronger effect = lower value 1 | locus YOR061W, strain CKA2, stronger effect = lower value 1 | locus YOR069W, strain VPS5, stronger effect = lower value 0.988 | locus YOR070C, strain gyp1, stronger effect = lower value 1.01 | locus YOR080W, strain dia2, stronger effect = lower value 0.99 | locus YOR083W, strain WHI5, stronger effect = lower value 0.998 | locus YOR106W, strain vam3, stronger effect = lower value 1.01 | locus YOR136W, strain idh2, stronger effect = lower value 0.983 | locus YOR144C, strain elg1, stronger effect = lower value 0.995 | locus YOR184W, strain ser1, stronger effect = lower value 1 | locus YOR231W, strain MKK1, stronger effect = lower value 1.02 | locus YOR265W, strain rbl2, stronger effect = lower value 0.991 | locus YOR270C, strain vph1, stronger effect = lower value 1.04 | locus YOR290C, strain snf2, stronger effect = lower value 1 | locus YOR316C, strain cot1, stronger effect = lower value 0.99 | locus YPL051W, strain arl3, stronger effect = lower value 0.996 | locus YPL055C, strain LGE1, stronger effect = lower value 1.03 | locus YPL078C, strain atp4, stronger effect = lower value 0.991 | locus YPL106C, strain sse1, stronger effect = lower value 0.984 | locus YPL240C, strain hsp82, stronger effect = lower value 1.01 | locus YPL256C, strain CLN2, stronger effect = lower value 1.01 | locus YPR119W, strain clb2, stronger effect = lower value 1.01 | locus YPR141C, strain kar3, stronger effect = lower value 0.985 | locus YPR163C, strain tif3, stronger effect = lower value 0.995 | locus YPR167C, strain met16, stronger effect = lower value 0.998 | strain wtn01, stronger effect = lower value 0.989
